Results as given in PubChem BioAssay (Tox21).
Results filed as inconclusive are left out. Where a call stands in place of a potency, no number is given. Unmarked numbers belong to inactive results. Active and inactive are the calls of the source. Unless noted, calls follow the shape of the full dose curve.

Experiments:
[1] = qHTS assay to identify small molecule antagonists of the vitamin D receptor (VDR) signaling pathway - cell viability counter screen (AID 743225; active = well fitted curve in the direction sought with a large enough effect in the repeat runs; an effect the other way counts as inactive or inconclusive; also: nearly all actives have a fitted effect of over 50% in size; also: potency is read from the fitted curve at half-maximal effect)
Procedure, shortened: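 VDR-UAS-bla HEK 293T cells were plated and incubated 4 h at 37C, then dosed with compound plus 3 nM (final) 1-alpha,25-dihydroxyvitamin D3 for 16 h. After the 2 h beta-lactamase read, viability in the same wells was read as CellTiter-Glo luminescence after 30 min at room temperature.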

[2] = qHTS assay to identify small molecule agonists of the NFkB signaling pathway (AID 1159509; active = well fitted curve in the direction sought with a large enough effect in the signal ratio in the repeat runs, not every such curve was filed as active; the % refers to the signal ratio; also: series mostly up to about 61 µM)
Procedure, shortened: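 Pathway activation was measured in ME-180 cells stably expressing beta-lactamase under NF-kB response element control. Substrate cleavage was read as the 460/530 nm emission shift after 5 hr compound incubation.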

[3] = qHTS assay to identify small molecule agonists of the NFkB signaling pathway - cell viability counter screen (AID 1159515); also: series mostly up to about 61 µM; nearly all actives have a fitted effect of over 55% in size
Procedure, shortened: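 Counter screen run alongside the NFkB-bla agonist assay: ME-180 reporter cells exposed to compounds for 5 hr, then lysed with CellTiter-Glo in the same wells. Luminescence, read after 30 min, reflects viable cells.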

[4] = qHTS assay to identify small molecule agonists of the endoplasmic reticulum stress response signaling pathway (AID 1159516; active = well fitted activation curve with a large enough effect in the signal ratio in the repeat runs, not every such curve was filed as active; the % refers to the signal ratio)
Procedure, shortened: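 For this screen, HeLa cells stably carrying beta-lactamase under the ER stress response element received test compounds, positive controls or DMSO for 5 hr at 37 C; B/G FRET substrate was then added and dual-wavelength emission recorded.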

[5] = qHTS assay to identify small molecule antagonists of the retinoid-related orphan receptor gamma (ROR-gamma) signaling pathway - cell viability counter screen (AID 1159520; active = well fitted curve in the direction sought with a large enough effect in the repeat runs; an effect the other way counts as inactive or inconclusive; also: nearly all actives have a fitted effect of over 50% in size)
Procedure, shortened: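 Tet-on ROR gamma CHO cells were given compounds for 2 hr, then doxycycline hyclate at 1 uM final, and incubated 16 hr at 37 C. Viability was measured as ATP content by CellTiter-Glo luminescence.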

[6] = biological target: Nuclear receptor ROR-gamma (Homo sapiens) (UniProt P51449); assay: qHTS assay to identify small molecule antagonists of the retinoid-related orphan receptor gamma (ROR-gamma) signaling pathway (AID 1159521; active = well fitted curve in the direction sought with a large enough effect in the repeat runs; an effect the other way counts as inactive or inconclusive;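 also: CHO cells with doxycycline inducible ROR-gamma driving an RORE luciferase reporter; top concentration of the series differs between compounds; nearly all actives have a fitted effect of over 50% in size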)
Procedure, shortened: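 Tet-on ROR-gamma CHO cells with ROR response element-luciferase reporter; compounds added 2 hr before 1 uM doxycycline induction, then 16 hr at 37 C. Antagonism scored as decreased ONE-Glo luminescence.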

[7] = qHTS assay to identify small molecule agonists of the AP-1 signaling pathway - cell viability counter screen (AID 1159525); also: nearly all actives have a fitted effect of over 55% in size
Procedure, shortened: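 Same-well cytotoxicity counter screen of the Tox21 10K library in ME-180 cells. The readout is ATP-dependent luminescence after 5 h compound treatment. Data are normalised to DMSO and tetra n-octyl ammonium bromide controls.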

[8] = biological target: Retinoic acid receptor RXR-alpha (Homo sapiens) (UniProt P19793); assay: qHTS assay to identify small molecule agonists of the RXR signaling pathway (AID 1159527); also: nearly all actives have a fitted effect of over 35% in size
Procedure, shortened: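 GeneBLAzer RXR-alpha-UAS-bla HEK 293T cells in 2% charcoal-stripped FBS medium were exposed to compounds for 16 hr at 37 C in agonist mode. Beta-lactamase reporter read as 460/530 nm FRET ratio after 2 hr substrate loading.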

[9] = qHTS assay to identify small molecule agonists of the AP-1 signaling pathway (AID 1159526)

Retinoic acid receptor RXR-alpha (Homo sapiens), sequence (P19793 whole entry, looked up): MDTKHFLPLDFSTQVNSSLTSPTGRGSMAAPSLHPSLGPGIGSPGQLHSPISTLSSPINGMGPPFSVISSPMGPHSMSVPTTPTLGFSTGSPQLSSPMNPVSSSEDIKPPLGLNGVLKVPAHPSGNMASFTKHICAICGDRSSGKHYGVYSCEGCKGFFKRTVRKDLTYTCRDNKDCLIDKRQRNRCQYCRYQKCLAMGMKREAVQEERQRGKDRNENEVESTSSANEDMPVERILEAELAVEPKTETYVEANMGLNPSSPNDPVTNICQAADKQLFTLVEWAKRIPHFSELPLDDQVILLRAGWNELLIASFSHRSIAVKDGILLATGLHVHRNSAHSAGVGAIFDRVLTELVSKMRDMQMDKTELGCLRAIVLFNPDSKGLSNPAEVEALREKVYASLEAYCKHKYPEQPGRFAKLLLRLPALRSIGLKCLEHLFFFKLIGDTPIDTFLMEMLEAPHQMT

O=C(/C=C/c1ccc([N+](=O)[O-])cc1)c1ccccc1
Potency [1]: inactive | outcome [2]: inactive | Potency [3]: inactive | Potency [4]: inactive | Potency [5]: inactive | Potency [6]: inactive | Potency [7]: inactive

Nc1nc2ccc(OC(F)(F)F)cc2s1
outcome [2]: inactive | Potency [3]: inactive | Potency [4]: inactive | Potency [5]: inactive | Potency [6]: inactive | Potency [7]: inactive | Potency [8]: inactive

CC(C)COC(=O)c1ccc(O)cc1
Potency [1]: inactive | outcome [2]: inactive | Potency [3]: inactive | Potency [4]: inactive | Potency [5]: inactive | Potency [6]: inactive | Potency [7]: inactive | Potency [8]: inactive

c1ccc(CCCc2ccncc2)cc1
Potency [1]: inactive | outcome [2]: inactive | Potency [3]: inactive | Potency [4]: inactive | Potency [5]: inactive | Potency [6]: inactive | Potency [7]: inactive | outcome [9]: inactive

Cc1ccc(Cl)cc1N
Potency [1]: inactive | outcome [2]: inactive | Potency [3]: inactive | Potency [4]: inactive | Potency [5]: inactive | Potency [6]: inactive | Potency [7]: inactive | outcome [9]: inactive | Potency [8]: inactive

CC(C)(C)C(O)/C=C/c1ccc2c(c1)OCO2 (configuration not stated)
Potency [1]: inactive | outcome [2]: inactive | Potency [3]: inactive | Potency [4]: inactive | Potency [5]: inactive | Potency [6]: inactive | Potency [7]: inactive | Potency [8]: inactive

Cc1cccc2sc(N)nc12
Potency [1]: inactive | outcome [2]: inactive | Potency [3]: inactive | Potency [4]: inactive | Potency [5]: inactive | Potency [6]: inactive | outcome [9]: inactive | Potency [8]: inactive

Cc1cn([C@H]2C[C@H](F)[C@@H](CO)O2)c(=O)[nH]c1=O
Potency [1]: inactive | outcome [2]: inactive | Potency [3]: inactive | Potency [4]: inactive | Potency [5]: inactive | Potency [6]: inactive | Potency [7]: inactive | outcome [9]: inactive | Potency [8]: inactive

O=C(Oc1ccccc1)c1ccc2ccccc2c1O
Potency [1]: inactive | outcome [2]: inactive | Potency [3]: inactive | Potency [4]: inactive | Potency [5]: inactive | Potency [6]: inactive | Potency [7]: inactive | outcome [9]: inactive

O=C(O)c1cccc(Oc2ccccc2)c1
Potency [1]: inactive | outcome [2]: inactive | Potency [3]: inactive | Potency [4]: inactive | Potency [5]: inactive | Potency [6]: inactive | Potency [7]: inactive | outcome [9]: inactive

O=[N+]([O-])c1ccc2ncccc2c1
Potency [1]: inactive | outcome [2]: inactive | Potency [3]: inactive | Potency [4]: inactive | Potency [5]: inactive | Potency [6]: inactive | Potency [7]: inactive | outcome [9]: inactive

Cc1cc(CCCOc2c(C)cc(-c3noc(C(F)(F)F)n3)cc2C)on1
Potency [1]: inactive | outcome [2]: inactive | Potency [3]: inactive | Potency [4]: inactive | Potency [5]: inactive | Potency [6]: inactive | Potency [7]: inactive | Potency [8]: inactive

CC(=O)OCC(=O)[C@@]1(OC(C)=O)[C@@H](C)C[C@H]2[C@@H]3C[C@H](F)C4=CC(=O)C=C[C@]4(C)[C@@]3(F)[C@@H](O)C[C@@]21C
Potency [1]: inactive | outcome [2]: inactive | Potency [3]: inactive | Potency [4]: inactive | Potency [5]: inactive | Potency [6]: inactive | Potency [7]: inactive | outcome [9]: inactive

COC(=O)Nc1nc2ccc(C(=O)C3CC3)cc2[nH]1
Potency [1]: inactive | outcome [2]: inactive | Potency [3]: inactive | Potency [4]: inactive | Potency [5]: inactive | Potency [6]: inactive | Potency [7]: inactive | outcome [9]: inactive

O=c1[nH]c2cc(C(F)(F)F)c(N3CCOCC3)cc2n(CP(=O)(O)O)c1=O
Potency [1]: inactive | outcome [2]: inactive | Potency [3]: inactive | Potency [4]: inactive | Potency [5]: inactive | Potency [6]: inactive | Potency [7]: inactive | outcome [9]: inactive | Potency [8]: inactive

O=C1NC(=O)c2cccc3cccc1c23
Potency [1]: inactive | outcome [2]: inactive | Potency [3]: inactive | Potency [4]: inactive | Potency [5]: inactive | Potency [6]: inactive | Potency [7]: inactive | outcome [9]: inactive

O=C1OC(=O)c2c(Br)c(Br)c(Br)c(Br)c21
Potency [1]: inactive | outcome [2]: inactive | Potency [3]: inactive | Potency [4]: inactive | Potency [5]: inactive | Potency [6]: inactive | outcome [9]: inactive | Potency [8]: inactive

CC[C@H]1OC(=O)[C@H](C)[C@@H](O[C@H]2C[C@@](C)(OC)[C@@H](O)[C@H](C)O2)[C@H](C)[C@@H](O[C@@H]2O[C@H](C)C[C@H](N(C)C)[C@H]2O)[C@](C)(O)C[C@@H](C)CN(C)[C@H](C)[C@@H](O)[C@]1(C)O
Potency [1]: 2900 nM (active) | outcome [2]: inactive | Potency [3]: inactive | Potency [4]: inactive | Potency [5]: inactive | Potency [6]: inactive | Potency [7]: inactive | outcome [9]: inactive

CCN(CC)CC(=O)Nc1c(C)cccc1C(=O)OC
Potency [1]: inactive | outcome [2]: inactive | Potency [3]: inactive | Potency [4]: inactive | Potency [5]: inactive | Potency [6]: inactive | Potency [7]: inactive | outcome [9]: inactive | Potency [8]: inactive

CCSC(=O)N(CC)CC
Potency [1]: inactive | outcome [2]: inactive | Potency [3]: inactive | Potency [4]: inactive | Potency [5]: inactive | Potency [6]: inactive | Potency [7]: inactive | outcome [9]: inactive | Potency [8]: inactive

CCCCCCCC/C=C\CCCCCCCC(=O)OCCO
Potency [1]: inactive | outcome [2]: inactive | Potency [3]: inactive | Potency [4]: inactive | Potency [5]: inactive | Potency [6]: inactive | Potency [7]: inactive

O=C(O)CCS
Potency [1]: inactive | outcome [2]: inactive | Potency [3]: inactive | Potency [4]: inactive | Potency [5]: inactive | Potency [6]: inactive | Potency [7]: inactive | outcome [9]: inactive | Potency [8]: inactive

O=C(O)CO
Potency [1]: inactive | outcome [2]: inactive | Potency [3]: inactive | Potency [4]: inactive | Potency [5]: inactive | Potency [6]: inactive | Potency [7]: inactive | outcome [9]: inactive | Potency [8]: inactive

CC(=O)C(=O)CC(C)C
Potency [1]: inactive | outcome [2]: inactive | Potency [3]: inactive | Potency [4]: inactive | Potency [5]: inactive | Potency [6]: inactive | Potency [7]: inactive | outcome [9]: inactive | Potency [8]: inactive
